Reference: PubChem BioAssay AID488969 (Vanderbilt High Throughput Screening Facility, 2010)
Whole data set: some 110,000 compounds, median “z-score” near -0.1, cut for the highest 2% near 2. The full list was thinned out, with the highest values kept by preference. Activity calls are given as the source filed them.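 How the source made its calls: active means z-score in the third read window above 3 or below -3; inactive means the rest.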

These compounds were tested against Metabotropic glutamate receptor 8 (Rattus norvegicus) (UniProt P70579) (assay: mGluR8 Gi/Go-coupled signaling modulation – cell-based, rat, thallium flux, HTS, primary screen (AID 488969)). Conditions: HEK293 rat mGluR8, GIRK (G protein-gated inwardly rectifying potassium channel) thallium flux, FluoZin2; at 10 µM; stronger effect = higher value; submaximal glutamate (EC20) added with thallium.
Sequence of Metabotropic glutamate receptor 8 (Rattus norvegicus) (P70579 whole entry, looked up): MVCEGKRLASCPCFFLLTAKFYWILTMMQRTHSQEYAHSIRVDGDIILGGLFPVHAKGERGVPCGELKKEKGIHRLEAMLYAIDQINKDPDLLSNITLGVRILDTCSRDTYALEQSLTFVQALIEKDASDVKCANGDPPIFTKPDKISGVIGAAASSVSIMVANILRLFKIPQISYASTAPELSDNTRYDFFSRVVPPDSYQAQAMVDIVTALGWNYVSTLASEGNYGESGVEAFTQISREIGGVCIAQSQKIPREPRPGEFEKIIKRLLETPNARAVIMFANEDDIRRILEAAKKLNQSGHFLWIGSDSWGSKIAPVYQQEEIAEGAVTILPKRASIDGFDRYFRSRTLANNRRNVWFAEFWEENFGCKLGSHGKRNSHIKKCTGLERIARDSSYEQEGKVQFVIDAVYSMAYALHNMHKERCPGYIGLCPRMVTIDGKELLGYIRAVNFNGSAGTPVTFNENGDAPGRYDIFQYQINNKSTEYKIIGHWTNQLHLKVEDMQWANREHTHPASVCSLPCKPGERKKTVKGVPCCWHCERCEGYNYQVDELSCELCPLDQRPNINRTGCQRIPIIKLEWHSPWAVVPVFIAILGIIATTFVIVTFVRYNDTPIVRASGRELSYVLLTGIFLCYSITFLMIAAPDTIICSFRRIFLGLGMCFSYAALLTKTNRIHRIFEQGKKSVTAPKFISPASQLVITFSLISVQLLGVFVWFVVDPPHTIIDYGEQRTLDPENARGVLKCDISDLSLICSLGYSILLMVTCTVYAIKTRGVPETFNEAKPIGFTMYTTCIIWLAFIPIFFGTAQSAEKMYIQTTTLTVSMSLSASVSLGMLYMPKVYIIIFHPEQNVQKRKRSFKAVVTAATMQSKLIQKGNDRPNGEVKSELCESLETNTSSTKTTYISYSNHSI
`O=C(Cc1csc(N2CCOCC2)n1)N/N=C/c1ccc(Cl)cc1Cl` was tested, and the z-score was -0.885. Work on `CN(C)S(=O)(=O)N(CC(=O)Nc1ccccc1)c1ccccc1` yielded a z-score of 0.311. `Cc1ccccc1Nc1nnc(C)c(=O)n1N` showed a z-score of 0.0745. In the case of `C=CCn1cc([N+](=O)[O-])nc1C`, the z-score is reported as -0.339. In the case of `c1ccc(C2CCC(N3CCC(N4CCCCC4)CC3)CC2)cc1` (stereo unspecified), the z-score is reported as -0.423. `O=C(c1ccccc1)c1ccc(Oc2ncccn2)cc1` showed a z-score of -0.321. `CCOc1ccc2nc(/N=C/c3nc(-c4ccc(Br)cc4)oc3O)sc2c1` gave a z-score of 0.754. With `CC(=O)Oc1ccc(N(C(C)=O)S(=O)(=O)c2cccs2)c2ccccc12` the z-score was 4.9 (active). With `O=C(NC1CCCC1)C(c1ccccc1)N(C(=O)c1ccno1)c1ccccc1` (stereo unspecified) the z-score was 0.315. Work on `c1ccc(COc2ccc(OCCCNC3CCCC3)cc2)cc1` yielded a z-score of 2.46. In the case of `COc1cc(OC)c(C2C(C(=O)N3CCOCC3)=C(C)NC3=C2C(=O)CC(C)(C)C3)cc1OC` (stereo unspecified), the z-score is reported as -0.103. In the case of `CC1CCN(C(=S)NC(=O)c2ccccc2)CC1`, the z-score is reported as 4.42 (active). In the case of `Cc1ccsc1/C=N/n1c(COc2ccccc2)n[nH]c1=S`, the z-score is reported as 0.533. With `C/C(=N\NC(=O)Nc1ccccc1)c1ccc2ccccc2c1` the z-score was -0.112. `CC1(C)CC(=O)C(C=Nc2ccccc2Sc2ccccc2)=C(O)C1` gave a z-score of -0.747. Compound `Clc1ccc(C2=C3CCCCn4c(-c5ccccc5)c[n+](c43)C2)cc1` has a z-score of 0.498. `COc1cc(/C=N/NC(=O)CC23CC4CC(CC(C4)C2)C3)cc(Br)c1OCC(=O)N(C)C` showed a z-score of -0.225. `Cn1c(=NCC(O)COc2ccccc2)sc2ccccc21` (stereo unspecified) showed a z-score of 2.27. In the case of `CN(C1CCCCC1)S(=O)(=O)c1ccc(NC(=O)C2CCCCC2)cc1`, the z-score is reported as -0.089. Work on `Cc1cc(N2CCN(c3nc(N4CCOCC4)nc4ccccc34)CC2)c2ccccc2n1` yielded a z-score of 0.213. With `O=C1c2cccc3c(N4CCCCC4)ccc(c23)C(=O)N1CCO` the z-score was -0.897. Work on `CCCNC(=S)Nc1ccc(Cl)cc1C` yielded a z-score of -0.142. Work on `Cc1cc(C(=O)CSc2nnc(-c3cccnc3)n2-c2ccccc2)c(C)n1CC1CCCO1` (stereo unspecified) yielded a z-score of -0.185. `CCCS(=O)(=O)N1CCC(C(=O)N2CCCC2)CC1` was tested, and the z-score was -1.16. For `S=C1Nc2ccccc2Sc2ccc(Cl)cc21`, the z-score was 4.1 (active). `CC1CCCN(C(=O)CSc2nnc3n(C4CCCC4)c(=O)c4ccccc4n23)C1` (stereo unspecified) gave a z-score of -0.217. `CCOc1ccc(S(=O)(=O)N2CCN(Cc3ccccc3)CC2)c2cccnc12` gave a z-score of 0.939. `CCOC(=O)N1CCN(C(=O)c2ccc3c(=O)n(Cc4ccc(OC)cc4)c(=S)[nH]c3c2)CC1` showed a z-score of -0.232. `CC(C)C1Cc2c(sc(NC(=S)NC(=O)c3ccccc3)c2C#N)CO1` (stereo unspecified) gave a z-score of -0.13. `Cc1ccc(CNC(=O)COc2ccccc2-c2ccccc2)cc1` gave a z-score of -0.0564. `COC(=O)C1=C(C)NC(=O)/C1=C\c1ccco1` was tested, and the z-score was 8.73 (active). `S=c1nc2ccccc2c2nc(-c3ccccc3)[nH]n12` showed a z-score of 2.81. In the case of `O=C(NCc1ccco1)c1sc(=S)n2c1[nH]c(=O)c1ccccc12`, the z-score is reported as 2.75. For `CC(=O)C(/C=N/c1cc(-c2ccc(C)cc2)nn1-c1ccccc1)=C(\C)O`, the z-score was -0.251. `COc1ccc(C(=O)COc2ccc(NC(C)=O)cc2)cc1` showed a z-score of -0.0378. `c1ccc2c(-c3nnc4n3CCCCC4)cc(-c3ccncc3)nc2c1` gave a z-score of 0.284. In the case of `Cc1cc(C)nc(N2CCCC(C(=O)NCCc3ccccc3F)C2)n1` (stereo unspecified), the z-score is reported as -0.306. Work on `Cc1ccc(S(=O)(=O)NC(Cc2c[nH]c3ccccc23)C(=O)O)cc1` (stereo unspecified) yielded a z-score of -0.0187. With `CC(=O)c1cccc(NC(=S)NC(=O)c2ccc(Cl)cc2)c1` the z-score was -0.258. `COc1cc(C)c(S(=O)(=O)N2CCOCC2)cc1C` showed a z-score of 0.136. For `CCOC(=O)C1=C(C)NC(=O)NC1c1cccnc1` (stereo unspecified), the z-score was 0.62. For `O=C(COc1ccccc1Cl)NC(=S)N1CCc2ccccc21`, the z-score was 12.1 (active). With `O=C(NC(=S)N1CCc2ccccc21)c1ccccc1` the z-score was 7.58 (active). `Cc1ccc(S(=O)(=O)Nc2ccccc2-c2ccccc2NS(=O)(=O)c2ccc(C)cc2)cc1` showed a z-score of -0.159. For `S=c1[nH]nc(-c2ccccn2)n1/N=C/c1ccccc1`, the z-score was -0.194. In the case of `COc1ccc(Cn2nnnc2C(c2ccncc2)N2CCOCC2)cc1` (stereo unspecified), the z-score is reported as 0.39. In the case of `CCOC(=O)c1c(NS(=O)(=O)c2cccc(OC)c2)sc2c1CCC2`, the z-score is reported as 16.9 (active). `O=c1c2ccccc2nc(-c2ccc(Cl)cc2)n1C1CCS(=O)(=O)C1` (stereo unspecified) showed a z-score of -0.341. With `NC(=S)N/N=C/c1ccc(-c2ccc(Cl)c(Cl)c2)o1` the z-score was 0.653. For `O=C1c2ccccc2NC(c2cccc(Cl)c2)N1N=C1CCCCCC1` (stereo unspecified), the z-score was -0.359. `O=C(Cc1ccc([N+](=O)[O-])cc1)Nc1nnc(C2CC2)s1` gave a z-score of 1.17. For `COc1ccc(NC(=O)N2CC(C)OC(C)C2)cc1OC` (stereo unspecified), the z-score was -0.307. `CCCCCCC1CC(CSC(=N)N)OC1=O` (stereo unspecified) showed a z-score of 0.116. `CCC(C)NC(=O)c1ccc(CSCc2cccc(F)c2)o1` (stereo unspecified) gave a z-score of -0.863. `CCOc1cc(N2CCOCC2)c(OCC)cc1NC(=O)Cc1cccc2ccccc12` showed a z-score of -0.178. In the case of `CCS(=O)(=O)Nc1ccc(-c2nnc(SCC(=O)c3ccc(NC(C)=O)c(OC)c3)o2)cc1`, the z-score is reported as 4.64 (active). For `CN1CCN(C(=O)CN(c2cccc(Cl)c2)S(=O)(=O)c2ccccc2)CC1`, the z-score was -0.681. `Cc1ccc(OCCNC(=O)/C=C/c2ccccc2)cc1C` showed a z-score of -0.203. Compound `CC(C)C(=O)NC(=S)Nc1ccccc1C(F)(F)F` has a z-score of 0.0217. `CCSc1nnc(NC(=O)C2(C)Cc3ccccc3C(=O)O2)s1` (stereo unspecified) gave a z-score of -0.0977. `COc1ccc(C(=O)n2nc(C)cc2C)cc1OC` was tested, and the z-score was -0.221. `C/C(N)=C(/C#N)C(=O)CSc1nc2ccccc2c(=O)n1CCCO` showed a z-score of -0.389. `O=C1NC(=S)S/C1=C/c1ccc(N2CCOCC2)o1` was tested, and the z-score was 0.253. In the case of `CCOC(=O)c1nnn(CC(=O)Nc2cccc(Cl)c2C)c1C(=O)OCC`, the z-score is reported as 2.12. In the case of `Cc1onc(-c2ccccc2Cl)c1C(=O)N1CCc2ccccc2C1`, the z-score is reported as -0.95. Work on `COc1ccc(OC)c(NC(=O)CSCc2cnn(-c3ccccc3)c2-n2cccc2)c1` yielded a z-score of 0.126. In the case of `CCCCOc1ccc(Cc2c(Cl)nc(SC)nc2N2CCOCC2)cc1`, the z-score is reported as 0.0392. `Cc1ccc(C(=O)N/N=C/C2=Cc3ccccc3OC2C)cc1` (stereo unspecified) was tested, and the z-score was 3.08 (active). `C=CCn1c(SCn2nnc3ccccc3c2=O)nnc1-c1ccc(Br)cc1` showed a z-score of 0.482. `O=C(Cc1csc(Nc2nc(=S)[nH]c3ccccc23)n1)NCc1ccc(Cl)cc1` was tested, and the z-score was 7.05 (active). Compound `CCOC(=O)C(NCCCO)c1ccccc1` (stereo unspecified) has a z-score of -0.247. Compound `Cn1nnnc1SCc1nnc(-c2ccccc2Br)o1` has a z-score of 0.436. In the case of `O=C(N/N=C/c1ccc2cccc(OCc3ccccc3)c2n1)c1ccc(Br)cc1`, the z-score is reported as 3.65 (active). `N=c1n(CCN2CCCCC2)c2ccccc2n1CC(O)COc1ccccc1` (stereo unspecified) gave a z-score of 1.11. In the case of `COc1ccc(OCC(=O)NC(=S)Nc2ccc(N3CCOCC3)c(Cl)c2)cc1`, the z-score is reported as 2.19. Compound `COC(=O)C1=CN(C(C)C)C=C(C(=O)OC)C1c1cc2c(cc1Br)OCO2` has a z-score of -0.0368. For `O=C(N/N=C/c1c(Cl)cccc1Cl)c1cccc(F)c1`, the z-score was 3.05 (active). `COc1ccccc1C(=O)NC(=S)N1CCCc2ccccc21` showed a z-score of -0.0293. Compound `COc1ccc(S(=O)(=O)N[C@@H](Cc2ccc(Cl)cc2)C(=O)N2CC[C@@]3(O)CCCC[C@H]3C2)cc1` has a z-score of -0.0964. With `CSc1nnc(-c2cc3c(s2)-c2ccccc2CC3)o1` the z-score was 0.0264. Work on `N/C(Cc1cccs1)=N\OC(=O)COc1ccccc1` yielded a z-score of -1.06. Work on `CC(C(=O)Nc1ccc(Cl)cc1)c1ncc(C(F)(F)F)cc1Cl` (stereo unspecified) yielded a z-score of -0.108. `CCOC(=O)CSc1nnc(CNc2cccc(Cl)c2)n1C` was tested, and the z-score was 1.12. With `Cc1ccccc1S(=O)(=O)c1c(C)cc(C)n(C(C)C)c1=O` the z-score was -0.131. `CC1Cc2ccccc2N1CC(=O)c1c(N)n(Cc2ccccc2)c(=O)n(C)c1=O` (stereo unspecified) showed a z-score of -0.314. With `CC12CCC(C(=O)N(CSC(=S)N/N=C\c3ccccc3)C1=O)C2(C)C` (stereo unspecified) the z-score was 16.4 (active). In the case of `COC(=O)c1cc(C#N)c(N(C)Cc2ccccc2)nc1C`, the z-score is reported as -0.154. `CC1CN=C(N(C(=O)Nc2ccccc2)c2ccc(S(=O)(=O)N3CCOCC3)cc2)S1` (stereo unspecified) gave a z-score of 0.945. `Cc1nc(-c2ccccc2)sc1-c1n[nH]c(=S)n1C` gave a z-score of 0.154. `CSc1ccccc1NC(=O)COc1ccc(Cl)cc1Cl` gave a z-score of -0.15. For `COc1ccc2nc(NC(C)=O)sc2c1`, the z-score was -0.0562. `CCOC(=O)c1ccc(-n2c(C)ccc2C)cc1` showed a z-score of -0.201. In the case of `CC(=O)C1=C(C)NC(SCc2ccc(C#N)cc2)=C(C#N)C1c1ccco1` (stereo unspecified), the z-score is reported as 5.85 (active). `CCN1CCN(CCCNC(=O)c2cc3c(=O)[nH]c4ccccc4c3s2)CC1` gave a z-score of 0.477. `COCCCN1C(=O)c2ccccc2C1C(=O)NC1CCCCCC1` (stereo unspecified) gave a z-score of 0.0327. `CCCCn1c(SCC(=O)Nc2cc(C)on2)nnc1-c1ccco1` was tested, and the z-score was 1.3. `COc1ccc(N2CCN(C(=O)CSc3nnc4c(C)cc5cc(C)ccc5n34)CC2)cc1` was tested, and the z-score was 1.03. `CCCOc1ccc(C2c3c(oc4ccccc4c3=O)C(=O)N2CCN(CC)CC)cc1OC` (stereo unspecified) gave a z-score of 0.615. For `CCOC(=O)C1CCc2sc(N)c(C#N)c21` (stereo unspecified), the z-score was 2.38. For `FC(F)Oc1ccc(NC(=S)NCc2ccccc2)cc1`, the z-score was 1.51. For `O=C(C1CCN(S(=O)(=O)c2cccnc2)CC1)N1CCN(C2CCCC2)CC1`, the z-score was -0.318. Compound `Cc1ccc(S(=O)(=O)N2CCC(C(=O)N3CCC[C@H]3C(=O)NCc3ccccc3)CC2)cc1` has a z-score of -0.265. Compound `C/C=C/COC(=O)c1[nH]c2c(c1C)C(=O)CC(c1ccco1)C2` (stereo unspecified) has a z-score of -0.237. `CCC(C)N=CC1=C(O)CC(c2ccccc2)CC1=O` (stereo unspecified) was tested, and the z-score was 2.05. Work on `Cc1ccc(NC(=O)CCn2cnc3cc(C)c(C)cc32)cc1` yielded a z-score of -0.642. For `COc1ccc(Nc2cc(C(=O)NCc3ccco3)c3ccccc3n2)cc1`, the z-score was -0.00632. `Cn1c(=O)oc2cc(S(=O)(=O)NCc3ccccc3)ccc21` showed a z-score of 0.611. `Cc1ccc(OCCCN(C)C)c(Br)c1` gave a z-score of 1.17. `Cc1ccc(S(=O)(=O)N2CCOCC2)cc1NC(=O)COC(=O)CSc1ccc(Br)cc1C` showed a z-score of -0.132. Compound `Cn1c(=O)c2c(nc(CN3CCc4ccccc4C3)n2Cc2ccccc2)n(C)c1=O` has a z-score of -0.932. In the case of `NC(=O)c1ccc(Cc2ncc(C(F)(F)F)cc2Cl)s1`, the z-score is reported as 4.24 (active). For `CCCNC(=O)CS(=O)(=O)Cc1nc(-c2cccc(OC)c2)oc1C`, the z-score was 0.16. `Cn1c(CCN2CCN(c3ccc(F)cc3)CC2)nc2cc(NC(=O)c3ccco3)ccc21` gave a z-score of -2.09. Compound `CC(C)(C)C1CCC2(CC1)C(Nc1cccc(C(F)(F)F)c1)=NC(=S)N2CC#N` (stereo unspecified) has a z-score of 2.58. In the case of `CC(=O)c1cc(OC(=O)N2CCOCC2)ccc1OC(=O)N1CCOCC1`, the z-score is reported as -0.376. For `C=CCNC(=O)C1CC(=O)N(c2ccc(OCC(=O)Nc3ccccc3)cc2)C1` (stereo unspecified), the z-score was 4.85 (active).
